The supplement of paper PMC7411054

Experiments:
Conditions in all cases: treatment time: 24 h
A549-ACTB-RAB5A [1] = experiment: lowest phenotypically active concentration; higher = less potent
In short: (§1)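 Each of fifteen gene-edited A549, HepG2 and WPMY1 reporter lines, marked with BFP for segmentation and GFP and RFP/FusionRed, was treated in four wells at 0.3, 1, 3 or 9 µM for 24 h prior to live imaging. Normalisation of per-well live-cell features used solvent control wells. Deviation needed ≥3 of 4 wells beyond the 95th percentile of control Euclidean distances, and reproducibility needed a median replicate Pearson correlation above the 95th percentile of non-replicates. Both were required for phenotypic activity.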

A549-CANX-COX4 [2] = experiment: as above
In short: as §1

A549-GM130-SQSTM1 [3] = experiment: as above
In short: as §1

A549-TP53BP1-CLTA [4] = experiment: as above
In short: as §1

A549-TUBA1B-RELA [5] = experiment: as above
In short: as §1

A549-ACTB-RAB5A [6] = experiment: phenotypically active (imaging signature differs from DMSO and reproducible) at any of 0.3-9 uM (binary (1 = active, 0 = inactive)); higher = active
In short: as §1

A549-CANX-COX4 [7] = experiment: as above
In short: as §1

A549-GM130-SQSTM1 [8] = experiment: as above
In short: as §1

A549-TP53BP1-CLTA [9] = experiment: as above
In short: as §1

A549-TUBA1B-RELA [10] = experiment: as above
In short: as §1

HepG2-ACTB-RAB5A = experiment: as above
In short: as §1

HepG2-CANX-COX4 = experiment: as above
In short: as §1

HepG2-GM130-SQSTM1 = experiment: as above
In short: as §1

HepG2-TP53BP1-CLTA = experiment: as above
In short: as §1

HepG2-TUBA1B-RELA = experiment: as above
In short: as §1

WPMY1-ACTB-RAB5A = experiment: as above
In short: as §1

WPMY1-CANX-COX4 = experiment: as above
In short: as §1

WPMY1-GM130-SQSTM1 = experiment: as above
In short: as §1

WPMY1-TP53BP1-CLTA = experiment: as above
In short: as §1

WPMY1-TUBA1B-RELA = experiment: as above
In short: as §1

COc1cc2c(cc1O)CC[C@@H]1[C@@H]2CC[C@]2(C)[C@@H](O)CC[C@@H]12 [2-methoxyestradiol]
inactive: phenotypically active (WPMY1-GM130-SQSTM1) 0
active: phenotypically active (A549-ACTB-RAB5A [6]) 1 | phenotypically active (A549-CANX-COX4 [7]) 1 | phenotypically active (A549-GM130-SQSTM1 [8]) 1 | phenotypically active (A549-TP53BP1-CLTA [9]) 1 | phenotypically active (A549-TUBA1B-RELA [10]) 1 | phenotypically active (HepG2-ACTB-RAB5A) 1 | phenotypically active (HepG2-CANX-COX4) 1 | phenotypically active (HepG2-GM130-SQSTM1) 1 | phenotypically active (HepG2-TP53BP1-CLTA) 1 | phenotypically active (HepG2-TUBA1B-RELA) 1 | phenotypically active (WPMY1-ACTB-RAB5A) 1 | phenotypically active (WPMY1-CANX-COX4) 1 | phenotypically active (WPMY1-TP53BP1-CLTA) 1 | phenotypically active (WPMY1-TUBA1B-RELA) 1
1 µM: lowest phenotypically active concentration (A549-ACTB-RAB5A [1]) | lowest phenotypically active concentration (A549-CANX-COX4 [2]) | lowest phenotypically active concentration (A549-GM130-SQSTM1 [3]) | lowest phenotypically active concentration (A549-TP53BP1-CLTA [4]) | lowest phenotypically active concentration (A549-TUBA1B-RELA [5])

O=C(O)[C@]1(Cc2cccc(Nc3nccs3)n2)CC[C@@H](Oc2cccc(Cl)c2F)CC1
1 µM: lowest phenotypically active concentration (A549-CANX-COX4 [2]) | lowest phenotypically active concentration (A549-TP53BP1-CLTA [4]) | lowest phenotypically active concentration (A549-TUBA1B-RELA [5])
active: phenotypically active (A549-ACTB-RAB5A [6]) 1 | phenotypically active (A549-CANX-COX4 [7]) 1 | phenotypically active (A549-GM130-SQSTM1 [8]) 1 | phenotypically active (A549-TP53BP1-CLTA [9]) 1 | phenotypically active (A549-TUBA1B-RELA [10]) 1 | phenotypically active (HepG2-ACTB-RAB5A) 1 | phenotypically active (HepG2-CANX-COX4) 1 | phenotypically active (HepG2-GM130-SQSTM1) 1 | phenotypically active (HepG2-TP53BP1-CLTA) 1 | phenotypically active (HepG2-TUBA1B-RELA) 1 | phenotypically active (WPMY1-ACTB-RAB5A) 1 | phenotypically active (WPMY1-CANX-COX4) 1 | phenotypically active (WPMY1-TP53BP1-CLTA) 1 | phenotypically active (WPMY1-TUBA1B-RELA) 1
inactive: phenotypically active (WPMY1-GM130-SQSTM1) 0
≤ 0.3 µM: lowest phenotypically active concentration (A549-ACTB-RAB5A [1]) | lowest phenotypically active concentration (A549-GM130-SQSTM1 [3])

COc1cc(O)cc(O)c1C(=O)/C=C/c1ccccc1 [Cardamonin]
9 µM: lowest phenotypically active concentration (A549-ACTB-RAB5A [1]) | lowest phenotypically active concentration (A549-CANX-COX4 [2]) | lowest phenotypically active concentration (A549-GM130-SQSTM1 [3]) | lowest phenotypically active concentration (A549-TP53BP1-CLTA [4]) | lowest phenotypically active concentration (A549-TUBA1B-RELA [5])
inactive: phenotypically active (HepG2-TP53BP1-CLTA) 0
active: phenotypically active (A549-ACTB-RAB5A [6]) 1 | phenotypically active (A549-CANX-COX4 [7]) 1 | phenotypically active (A549-GM130-SQSTM1 [8]) 1 | phenotypically active (A549-TP53BP1-CLTA [9]) 1 | phenotypically active (A549-TUBA1B-RELA [10]) 1 | phenotypically active (HepG2-ACTB-RAB5A) 1 | phenotypically active (HepG2-CANX-COX4) 1 | phenotypically active (HepG2-GM130-SQSTM1) 1 | phenotypically active (HepG2-TUBA1B-RELA) 1 | phenotypically active (WPMY1-ACTB-RAB5A) 1 | phenotypically active (WPMY1-CANX-COX4) 1 | phenotypically active (WPMY1-GM130-SQSTM1) 1 | phenotypically active (WPMY1-TP53BP1-CLTA) 1 | phenotypically active (WPMY1-TUBA1B-RELA) 1

O=C(CCCCSc1nc(-c2ccc(-c3ccccc3)cc2)cc(=O)[nH]1)NO
active: phenotypically active (A549-ACTB-RAB5A [6]) 1 | phenotypically active (A549-CANX-COX4 [7]) 1 | phenotypically active (A549-GM130-SQSTM1 [8]) 1 | phenotypically active (A549-TP53BP1-CLTA [9]) 1 | phenotypically active (A549-TUBA1B-RELA [10]) 1 | phenotypically active (HepG2-ACTB-RAB5A) 1 | phenotypically active (HepG2-CANX-COX4) 1 | phenotypically active (HepG2-GM130-SQSTM1) 1 | phenotypically active (HepG2-TP53BP1-CLTA) 1 | phenotypically active (HepG2-TUBA1B-RELA) 1 | phenotypically active (WPMY1-ACTB-RAB5A) 1 | phenotypically active (WPMY1-CANX-COX4) 1 | phenotypically active (WPMY1-GM130-SQSTM1) 1 | phenotypically active (WPMY1-TP53BP1-CLTA) 1 | phenotypically active (WPMY1-TUBA1B-RELA) 1
≤ 0.3 µM: lowest phenotypically active concentration (A549-ACTB-RAB5A [1]) | lowest phenotypically active concentration (A549-GM130-SQSTM1 [3]) | lowest phenotypically active concentration (A549-TP53BP1-CLTA [4]) | lowest phenotypically active concentration (A549-TUBA1B-RELA [5])
1 µM: lowest phenotypically active concentration (A549-CANX-COX4 [2])

CN(C)C(=O)C(CCN1CCC(O)(c2ccc(Cl)cc2)CC1)(c1ccccc1)c1ccccc1 [loperamide]
active: phenotypically active (A549-ACTB-RAB5A [6]) 1 | phenotypically active (A549-CANX-COX4 [7]) 1 | phenotypically active (A549-GM130-SQSTM1 [8]) 1 | phenotypically active (A549-TP53BP1-CLTA [9]) 1 | phenotypically active (A549-TUBA1B-RELA [10]) 1 | phenotypically active (HepG2-ACTB-RAB5A) 1 | phenotypically active (HepG2-GM130-SQSTM1) 1 | phenotypically active (HepG2-TP53BP1-CLTA) 1 | phenotypically active (HepG2-TUBA1B-RELA) 1 | phenotypically active (WPMY1-ACTB-RAB5A) 1 | phenotypically active (WPMY1-CANX-COX4) 1 | phenotypically active (WPMY1-GM130-SQSTM1) 1 | phenotypically active (WPMY1-TP53BP1-CLTA) 1 | phenotypically active (WPMY1-TUBA1B-RELA) 1
inactive: phenotypically active (HepG2-CANX-COX4) 0
9 µM: lowest phenotypically active concentration (A549-CANX-COX4 [2]) | lowest phenotypically active concentration (A549-GM130-SQSTM1 [3]) | lowest phenotypically active concentration (A549-TP53BP1-CLTA [4])
3 µM: lowest phenotypically active concentration (A549-ACTB-RAB5A [1]) | lowest phenotypically active concentration (A549-TUBA1B-RELA [5])

COc1cc2nc(N3CCCN(C)CC3)nc(NC3CCN(Cc4ccccc4)CC3)c2cc1OC
≤ 0.3 µM: lowest phenotypically active concentration (A549-ACTB-RAB5A [1]) | lowest phenotypically active concentration (A549-GM130-SQSTM1 [3]) | lowest phenotypically active concentration (A549-TUBA1B-RELA [5])
active: phenotypically active (A549-ACTB-RAB5A [6]) 1 | phenotypically active (A549-CANX-COX4 [7]) 1 | phenotypically active (A549-GM130-SQSTM1 [8]) 1 | phenotypically active (A549-TP53BP1-CLTA [9]) 1 | phenotypically active (A549-TUBA1B-RELA [10]) 1 | phenotypically active (HepG2-ACTB-RAB5A) 1 | phenotypically active (HepG2-CANX-COX4) 1 | phenotypically active (HepG2-GM130-SQSTM1) 1 | phenotypically active (HepG2-TP53BP1-CLTA) 1 | phenotypically active (HepG2-TUBA1B-RELA) 1 | phenotypically active (WPMY1-ACTB-RAB5A) 1 | phenotypically active (WPMY1-CANX-COX4) 1 | phenotypically active (WPMY1-GM130-SQSTM1) 1 | phenotypically active (WPMY1-TP53BP1-CLTA) 1 | phenotypically active (WPMY1-TUBA1B-RELA) 1
1 µM: lowest phenotypically active concentration (A549-CANX-COX4 [2]) | lowest phenotypically active concentration (A549-TP53BP1-CLTA [4])
